# Rows were chosen to be rich in hits. Some 5.6% of all compounds tested hit in one or more screens of this group.
# Cardio protect = modulators protecting cardiomyocytes from myocardial damage. 360,000 compounds, 0.63% hits. H9c2 cardiomyocytes, H2O2 injury protection, ATPLite, 2 h. protection from H2O2 cell death, % at 20 µM;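 active = compounds giving at least 50% protection of heart cells from peroxide-induced death in the single-dose screen, raw or plate-pattern-corrected value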;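 note: 0% = DMSO wells with peroxide and 100% = DMSO wells without peroxide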
# PHOSPHO1 block = inhibitors of human PHOSPHO1 phosphatase | inhibition, % at 13.3 µM | 290,000 compounds, 1.1% hits | recombinant PHOSPHO1, absorbance phosphatase assay | Q8TCT1; in the data active = inhibition above about 60%
# Target sequence (Q8TCT1 whole entry, looked up): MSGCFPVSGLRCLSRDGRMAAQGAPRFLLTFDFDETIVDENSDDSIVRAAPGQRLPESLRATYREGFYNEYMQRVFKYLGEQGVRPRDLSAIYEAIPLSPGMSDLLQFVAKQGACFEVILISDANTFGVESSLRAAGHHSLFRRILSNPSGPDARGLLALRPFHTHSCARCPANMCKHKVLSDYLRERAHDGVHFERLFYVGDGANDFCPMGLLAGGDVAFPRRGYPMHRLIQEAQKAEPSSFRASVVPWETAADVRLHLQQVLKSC
# PfM18AAP inh = PfM18AAP enzyme inhibition; recombinant PfM18AAP, H-Glu-NHMec fluorogenic cleavage; inhibition, % at 7.35 µM; 290,000 compounds, 1.2% hits; AID 1822;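 active = inhibition above the campaign mean inhibition over all tested compounds plus 3 SD, cut at about 28% in these data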;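 note: 0% = plate median of test compound wells and 100% = 2 mM ZnCl2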
# PfG6PD inh = PfG6PD (Plasmodium falciparum) enzyme inhibition | PfGluPho enzyme, NADPH resazurin-diaphorase fluorescence | inhibition, % at 20 µM | 350,000 compounds, 0.78% hits;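 active = inhibition reaching at least a set limit at 20 µM in the primary screen, cut at about 59% in these data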;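 note: 0% = DMSO wells with substrate and 100% = DMSO wells lacking glucose-6-phosphate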
# ALR inh = inhibitors of human sulfhydryl oxidase ALR. AID 485317. inhibition, % (no concentration beside the values). purified ALR, DTT oxidation, H2O2 HRP-luminol luminescence. 290,000 compounds, 3.8% hits. P55789;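 active = mean replicate inhibition above about 79%, with every replicate also reaching it, limit read from the data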
# Target sequence (P55789 whole entry, looked up): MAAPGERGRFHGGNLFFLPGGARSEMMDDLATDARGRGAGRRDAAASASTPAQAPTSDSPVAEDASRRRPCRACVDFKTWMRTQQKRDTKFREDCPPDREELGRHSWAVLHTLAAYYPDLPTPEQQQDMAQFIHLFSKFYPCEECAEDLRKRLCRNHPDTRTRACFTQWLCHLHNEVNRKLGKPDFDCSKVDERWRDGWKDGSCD
# Numbers without * were called inactive; ? = inconclusive; . = no result given.
SMILES,Cardio protect,PHOSPHO1 block,PfM18AAP inh,PfG6PD inh,ALR inh
COC(=O)c1ccc(OC(=O)/C=C/c2ccco2)cc1,-5,24,2,-4,.
Cc1ccc(-c2csc(/C(C#N)=C(\O)CN3CCN(C(=O)c4ccco4)CC3)n2)cc1,-3,-31,-12,-2,99*
CCCCCC(=O)N1C[C@@H](n2cc(C3CC3)nn2)[C@H](O)C[C@@H]1c1ccc(C)cc1,-4,.,.,-2,.
O=C(Nc1ccccc1Cl)Nc1ccnn1C1CCN(C(=O)C2CCOC2)CC1 (stereo not given),1,.,.,9,.
Cn1c(=S)[nH]c2cccnc21,-4,25,-6,1,97*
COc1ccc(NC2C=CS(=O)(=O)C2)c(OC)c1 (stereo not given),-1,-7,7,15,85*
Cc1nc2ccc(NC(=O)c3ccccc3)cc2c(=O)n1Cc1ccc(F)cc1,20,.,.,15,.
CCn1c(=S)[nH]c2scc(-c3cccs3)c2c1=O,-6,-75,-2,-27,.
S=C(Nc1cccc(Cl)c1Cl)N1CCCC1,0,32,-5,5,-8
Cc1cccc(NC(=S)Nc2cccc(C)n2)n1,-2,30,-6,-15,-1
CCCCOc1ccc(Br)cc1CSC(=N)N,-33,-4,3,10,.
O=C(Oc1ccccc1Cl)C1CCN(C(=O)c2ccc(F)cc2)CC1,-2,.,.,4,4
C[C@H](CO)N1C[C@H](C)[C@@H](CN(C)C(=O)Nc2ccc3c(c2)OCO3)Oc2c(NC(=O)Cc3ccccc3)cccc2C1=O,-2,.,.,22,.
COc1ccc(/C=C(\C#N)C(=O)OCC(=O)Nc2ccc(-c3nc4ccc(C)cc4s3)cc2)cc1,-10,-10,3,6,-7
CCN(CC)c1ccc(NC(=O)c2cncc(Br)c2)cc1,2,37,-1,34,99*
Cc1cc(C)cc(NC(=S)N2CCC(NC(=O)C3CC3)CC2)c1,3,27,5,-14,-8
Cc1c(OC(C)C(=O)N[C@H](C(=O)O)c2ccccc2)ccc2c3c(c(=O)oc12)CCCC3 (stereo not given in full),6,23,-10,-9,96*
CC(=O)N1CCN(c2ccc(NCc3ccco3)cc2)CC1,8,.,.,18,99*
CN1C(=O)C2(NC(=O)c3ccccc3N2C)c2ccccc21 (stereo not given),2,5,12,10,-2
COc1ccccc1CNC(=O)COC(=O)c1cc(=O)[nH]c2ccccc12,7,.,.,0,-2
O=C(NC(c1ccccc1)c1ccsc1)C1CCN(Cc2ccc(Oc3ccccc3)cc2)CC1 (stereo not given),-2,.,.,.,.
O=C(O)c1ccc(COc2ccccc2/C=C2\NC(=O)N(Cc3ccccc3)C2=O)cc1,0,42,-2,-18,7
CCOc1ccc(CSC2=NCCN2)cc1[N+](=O)[O-],4,0,2,-11,99*
COc1ccc(NC(=O)CN(C)C(=O)CN2C(=O)C3CCCCC3C2=O)cc1 (stereo not given),6,.,.,3,-9
CSc1nnc(N2C(=O)C(O)=C(C(=O)c3ccco3)C2c2cccc(Cl)c2)s1 (stereo not given),10,19,9,22,87*
SMILES,Cardio protect,PHOSPHO1 block,PfM18AAP inh,PfG6PD inh,ALR inh
Cc1noc(C)c1C(=O)Nc1ccc(N(C)C)cc1,-4,10,1,2,99*
Cc1ncc(CSc2nc3ccccc3[nH]2)c(N)n1,4,24,-2,-7,88*
CCCCCCn1nc(C(=O)OCC(=O)c2c(N)n(C)c(=O)n(C)c2=O)c2ccccc2c1=O,38,61*,-3,33,5
O=C(Nc1nnc(C2=COCCO2)o1)c1cccc([N+](=O)[O-])c1,6,8,-12,3,?
CCN(CC)c1ccc(NC(=O)COC(=O)c2ccc3ccccc3n2)cc1,-10,-20,4,7,99*
COc1ccc(C(=O)NCCS(=O)(=O)N2CCc3ccccc3C2)cc1OC,-12,.,.,8,2
O=C(NC(=S)Nc1ccc(O)cc1)C1CCCC1,3,.,.,-1,.
CC(C)(C)c1csc(NC(=O)c2c(F)c(F)c(F)c(F)c2F)n1,0,.,4,12,98*
COc1cc(C(=O)Nc2nc(-c3cccs3)cs2)cc(OC)c1OC,81*,0,1,47,-1
CCS(=O)(=O)c1nc(S(=O)(=O)c2ccc(C)cc2)c(NCCCn2ccnc2)s1,1,15,3,-2,1
CCc1[nH]nc(C(=O)N2CCCC(Nc3cccc(F)c3)C2)c1C (stereo not given),2,27,-2,-5,99*
O=C(N/N=C\c1cc(Cl)ccc1O)c1ccc(S(=O)(=O)N2CCCCC2)cc1,63*,11,-11,-34,0
O=C1Nc2cc(C(=O)NCCN3CCCCCC3)ccc2S/C1=C\c1ccccc1,-16,17,-1,89*,-5
Cc1ccc(-c2cc(-c3ccccc3)c3c(N)c(S(C)(=O)=O)sc3n2)cc1,-1,82*,8,9,62
O=C(c1ccco1)[C@@H]1[C@@H]2C(=O)N(c3ccc(Br)cc3)C(=O)[C@@H]2C2c3ccccc3C=CN21 (stereo not given in full),1,68*,13,-37,.
C[C@H](CO)N1C[C@H](C)[C@@H](CN(C)S(=O)(=O)c2ccccc2)Oc2c(NC(=O)C3CCCCC3)cccc2C1=O,14,.,.,-3,-2
Cc1ccc(C)c(OCc2n[nH]c(=S)o2)c1,2,-12,8,-10,-5
CCOc1ccc2nc(NC(=O)CSC3=NCCS3)sc2c1,-20,-4,1,-13,99*
Cn1cc(SCC(=O)Nc2ccc3c(c2)OCO3)c2ccccc21,-8,72*,-3,10,-4
CC(C)(C)/C(O)=C(/C#N)c1nc2ccccc2[nH]1,10,5,5,-9,1
COc1ccc(S(=O)(=O)N2CCN(c3ccccc3)CC2)cc1,2,60*,-4,0,14
COC(=O)C(NNc1ccccc1C)(NC(=O)c1ccc(F)cc1)C(F)(F)F (stereo not given),2,7,-4,9,98*
Cc1cc(-c2n[nH]c(=S)n2/N=C/c2ccc(Br)s2)n[nH]1,0,49,7,22,97*
CCc1cccc(NC(=O)C2CCCN(c3ncnc4c3nc3n4CCCCC3)C2)c1 (stereo not given),10,63*,1,3,2
Cc1ccc(-c2ccc(SCC(=O)NC3CCCC3)nn2)cc1,-9,38,4,-12,-2
O=C(NCc1ccccc1Cl)[C@@H]1CCCN1S(=O)(=O)c1ccc(Cl)cc1,4,.,.,-20,-4
Cn1ccc(C(=O)N/N=C/c2cccnc2)n1,4,28,-6,0,1
CCCCN(C(=O)C1CC(=O)N(c2ccc(C)cc2)C1)c1c(N)n(CCC)c(=O)[nH]c1=O (stereo not given),1,.,.,-13,.
CN(C)S(=O)(=O)N1CCN(c2ccccc2)CC1,7,-9,-6,-12,79*
